Screening data as filed in PubChem BioAssay.
A selection: hits, their analogues and other compounds. The true share with any hit is near 2.4%.
KAT2A inh = qHTS Assay for Inhibitors of GCN5L2. GCN5L2 HAT assay, ThioGlo1 CoA-SH fluorescence. Histone acetyltransferase KAT2A (Homo sapiens), Q92830. Potency, µM (highest dose often 58.9 µM), hits mostly inhibitors. hit rate 0.21% among 390,000
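Preincubate 20nM GCN5L2 with compound 15 min, RT → add 50uM ThioGlo1 + 75uM H3(1-25) + 70uM acetyl-CoA → read fluorescence 0 and 20 min. Primary qHTS; fluorescent artifacts likely.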
GLS inh = qHTS for Inhibitors of Glutaminase (GLS); Glutaminase kidney isoform, mitochondrial (Homo sapiens), O94925; GLS enzymatic activity, qHTS titration; Potency, µM (series often up to 45.5 µM), actives largely listed as inhibitors; hit rate 0.21% among 410,000
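Glutamate formation by hKGA was monitored fluorometrically using coupled glutamate oxidase, HRP and Amplex Red. Substrate was added as 1 mM L-glutamine solution; incubation was 30 min at RT after an initial read.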
Pol kappa inh = qHTS for Inhibitors of Polymerase Kappa. purified Pol kappa, fluorescent DNA synthesis assay, 10 min. Potency, µM (titrated, usually from 107 µM), usual class: inhibitors. hit rate 0.53% among 400,000. AID 588579, 2011
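Kinetic fluorescence readout at 0 and 10 min followed reaction start with substrate at 50 nM final. Beforehand, enzyme (10 nM Pol kappa) stood 15 min with compound at room temperature; buffer-only wells were negative controls.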
Pol beta inh = qHTS Assay for Inhibitors of DNA Polymerase Beta | P06746 | Pol beta primer extension/strand displacement, fluorescence kinetic | Potency, µM (highest dose often 114 µM), most hits filed as inhibitors | hit rate 1.3% among 340,000 | AID 485314, 2010
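Pol beta (10 nM) and compounds were preincubated 15 min at room temperature, then 50 nM substrate (final) started primer extension/strand displacement. Reads were taken at 0 and 10 min; concentration-response data were fitted to a four-parameter Hill equation.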
POLH inh = qHTS for Inhibitors of Polymerase Eta | DNA polymerase eta (Homo sapiens), Q9Y253 | recombinant Pol eta, fluorescent DNA replication assay | hit rate 1.2% among 390,000 | Potency, µM (doses to about 114 µM), usual class: inhibitors
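Pol eta (10 nM) was preincubated with compounds for 15 min at room temperature, after which fluorescent replication substrate (50 nM final) was added to start the reaction. Fluorescence was read kinetically at 0 and 10 min.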
Pol iota inh = qHTS for Inhibitors of Polymerase Iota. Pol iota fluorescent replication assay, 10 min. hit rate 1% among 390,000. AID 588590, 2011. DNA polymerase iota (Homo sapiens), Q9UNA4. Potency, µM (series often up to 115 µM), usual class: inhibitors
Target sequence (Q9UNA4 whole entry, looked up): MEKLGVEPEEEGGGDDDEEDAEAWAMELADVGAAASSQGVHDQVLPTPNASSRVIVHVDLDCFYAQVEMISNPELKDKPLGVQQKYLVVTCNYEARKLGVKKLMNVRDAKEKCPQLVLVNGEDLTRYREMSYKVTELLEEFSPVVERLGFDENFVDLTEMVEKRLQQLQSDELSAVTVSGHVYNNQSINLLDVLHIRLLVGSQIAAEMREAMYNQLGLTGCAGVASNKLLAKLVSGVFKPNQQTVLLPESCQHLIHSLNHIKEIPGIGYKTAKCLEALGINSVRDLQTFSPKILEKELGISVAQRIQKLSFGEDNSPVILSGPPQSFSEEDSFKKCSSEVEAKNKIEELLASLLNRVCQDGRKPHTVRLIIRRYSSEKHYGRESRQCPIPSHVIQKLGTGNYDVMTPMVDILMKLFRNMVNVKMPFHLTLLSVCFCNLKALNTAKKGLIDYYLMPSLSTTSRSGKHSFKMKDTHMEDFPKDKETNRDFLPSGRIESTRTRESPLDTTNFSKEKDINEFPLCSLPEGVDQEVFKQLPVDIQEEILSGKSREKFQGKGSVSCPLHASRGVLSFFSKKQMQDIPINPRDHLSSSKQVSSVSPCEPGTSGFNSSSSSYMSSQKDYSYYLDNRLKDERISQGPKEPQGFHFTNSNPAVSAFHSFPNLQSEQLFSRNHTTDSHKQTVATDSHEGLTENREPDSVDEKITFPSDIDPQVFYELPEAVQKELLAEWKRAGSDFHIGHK
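Pol iota at 10 nM preincubated 15 min with compounds at room temperature; reaction started with fluorescent substrate, 50 nM final. Fluorescence read kinetically at 0 and 10 min; buffer-only wells as negative control.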
A number is an active result. Calls come from the whole dose curve; as a rule, active = well fitted inhibition curve with a large enough effect; inconclusive = small, poorly fitted or top-dose-only effect, or another doubt; inactive = no such curve, though single readings can be large or run the other way.

For COc1ccc(-c2ccc(=O)n(CC(=O)Nc3ccc4c(c3)OCCO4)n2)cc1 the results were KAT2A inh inactive, GLS inh inactive, Pol kappa inh inactive, Pol beta inh inactive, POLH inh inactive and Pol iota inh inconclusive.
Screening O=c1c2c(nc3cc(-c4ccccc4Cl)[nH]n13)CCS2 returned KAT2A inh inactive, GLS inh inactive, Pol kappa inh inactive, Pol beta inh 35µM, POLH inh inactive and Pol iota inh inactive.
Screening CCN(CC)S(=O)(=O)c1ccc(N=Nc2c(C)[nH]n(C(N)=S)c2=O)cc1 returned KAT2A inh inactive, GLS inh inactive, Pol kappa inh inactive, Pol beta inh 40µM, POLH inh inactive and Pol iota inh inactive.
`CC(C)CN(C(=O)C1CC1)c1c(N)n(Cc2ccccc2)c(=O)[nH]c1=O` gave KAT2A inh inactive, GLS inh inactive, Pol kappa inh inactive, POLH inh inactive and Pol iota inh inactive.
`Cn1nnnc1SCC1=C(C(=O)O)N2C(=O)[C@@H](NC(=O)[C@H](O)c3ccccc3)[C@H]2SC1` gave KAT2A inh inactive, GLS inh 10µM, Pol kappa inh 1.58µM, Pol beta inh 10µM, POLH inh 1.26µM and Pol iota inh 3.16µM.
Screening C/C(=N\NC(=O)c1ccc(F)cc1)c1ccc(N2CCOCC2)cc1 returned KAT2A inh inactive, GLS inh inconclusive, Pol kappa inh inactive, Pol beta inh inactive, POLH inh inactive and Pol iota inh inactive.
C=CCn1c(SCC(=O)c2ccc(O)c(O)c2)nnc1-c1ccccc1OC was read as KAT2A inh inactive, GLS inh inactive, Pol kappa inh inconclusive, Pol beta inh inconclusive, POLH inh 25.1µM and Pol iota inh 50.1µM.
`Cc1cccc(C)c1OCc1cn(CC(=O)c2ccc(O)cc2)nn1` gave GLS inh inactive, Pol kappa inh inactive, POLH inh inactive and Pol iota inh 7.94µM.
Screening CCC(C)C1OC2(C=CC1C)CC1CC(C/C=C(\C)C(OC3CC(OC)C(OC4CC(OC)C(NC(C)=O)C(C)O4)C(C)O3)C(C)/C=C/C=C3\COC4C(O)C(C)=CC(C(=O)O1)C34O)O2 (stereo unspecified) (tested in a mixture with another compound) returned GLS inh inactive.
Screening CSc1cccc(NC(=O)Cn2nnc(C(=O)NCCc3ccccc3)c2N)c1 returned KAT2A inh inactive, GLS inh inactive, Pol kappa inh inactive, Pol beta inh 25µM, POLH inh inactive and Pol iota inh 79µM.
COc1cc(/C=N/NC(N)=S)ccc1OCC(=O)Nc1ccc(C)c(C)c1 was read as GLS inh inactive, Pol kappa inh inactive, Pol beta inh inactive, POLH inh inconclusive and Pol iota inh inconclusive.
Screening c1ccc(OCc2nn3c(-c4n[nH]c5c4CCC5)nnc3s2)cc1 returned KAT2A inh inactive, GLS inh inactive, Pol kappa inh inactive, Pol beta inh inconclusive, POLH inh inconclusive and Pol iota inh inconclusive.
